From PubChem BioAssay (NCI) come the findings set out here.

The panel holds about 79,000 compounds, 15% with a hit somewhere; the sample as a whole holds those more often. A number with no mark means an inactive call. Calls of active or inactive are those of the source. No stated cut-off is given here; in the data, active means growth inhibition above about 70%; inactive means the rest.

A short description of experiment [1]: NCI Yeast Anticancer Drug Screen. Data for the rad50 strain (AID 155).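 Further: 0% = growth of vehicle-only cultures of the same strain.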 The following applies: S. cerevisiae rad50 strain growth inhibition, stronger effect = higher value. In a few lines:
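Readout: growth inhibition relative to vehicle-treated cultures. Compound exposure was carried out in a genetically defined yeast strain deficient in DNA damage repair.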

A short description of experiment [2]: NCI Yeast Anticancer Drug Screen. Data for the mec2-1 strain (AID 157). The following applies: S. cerevisiae mec2-1 strain, stronger effect = higher value. In a few lines: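 Mutant yeast (mec2-1) grown with compound; growth inhibition relative to vehicle control reported.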
Experiment [3] is described as follows: NCI Yeast Anticancer Drug Screen. Data for the sgs1 mgt1 strain (AID 161).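 Further: 0% = growth of cultures given vehicle only.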 To be noted: S. cerevisiae sgs1 mgt1 strain, stronger effect = higher value. In a few lines: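 Compounds are added to genetically altered yeast, and growth is compared with cultures given vehicle alone to give percent inhibition.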
Experiment [4] is described as follows: NCI Yeast Anticancer Drug Screen. Data for the cln2 rad14 strain (AID 165).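 Further: 0% = growth equal to vehicle treated cultures.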 The following applies: S. cerevisiae cln2 rad14 strain, stronger effect = higher value. In a few lines:
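Readout is yeast growth inhibition versus vehicle-treated controls, using a strain with cln2 and rad14 alterations exposed to compound.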

Experiment [5] can be described thus: NCI Yeast Anticancer Drug Screen. Data for the bub3 strain (AID 167). The following applies: S. cerevisiae bub3 mutant strain, stronger effect = higher value. In a few lines:
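Readout: yeast growth inhibition, expressed relative to vehicle-only wells. The test organism is a mutant strain from a panel with lesions in DNA repair or checkpoint genes.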

A short description of experiment [6]: NCI Yeast Anticancer Drug Screen. Data for the mlh1 rad18 strain (AID 175). To be noted: S. cerevisiae mlh1 rad18 strain growth inhibition, stronger effect = higher value. In a few lines: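 Genetically defined yeast (DNA repair-deficient) exposed to compounds; growth inhibition determined relative to vehicle.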
[7] abbreviates: at 5.0 µM (retest, dose inferred, filed as 0.5).
Where [8] appears, read: at 50.0 µM (retest, dose inferred, filed as 5.0).

For `C/C=C/C=N/N(c1nnc(-c2ccccc2)c(-c2ccccc2)n1)S(=O)(=O)c1ccc(C)cc1`, the growth inhibition in experiment [1] (setting [7]) is 58%; in experiment [1] (setting [8]), 58%; in experiment [1] (at 50.0 µM) it was 92.2% (active); in experiment [2] (setting [7]), 29%; in experiment [2] (setting [8]), 29%; in experiment [2] (at 50.0 µM) it was 91.3% (active). The growth inhibition in experiment [3] (setting [7]) was 36%; in experiment [3] (setting [8]) it was 36%; in experiment [3] (at 50.0 µM) it was 90.1% (active); in experiment [4] (setting [7]) it was 38%; in experiment [4] (setting [8]), 38%; in experiment [4] (at 50.0 µM), 90% (active). The growth inhibition is 52% in experiment [5] (setting [7]); 52% in experiment [5] (setting [8]); 92.3% (active) in experiment [5] (at 50.0 µM); 34% in experiment [6] (setting [7]); 34% in experiment [6] (setting [8]); 91.5% (active) in experiment [6] (at 50.0 µM).
Regarding `CC(=O)NNc1nc(C)c(C(=O)NNC(=O)C(=O)Nc2ccc(Cl)cc2Cl)s1`, the growth inhibition in experiment [1] (setting [7]) is 1%; in experiment [1] (setting [8]), 82% (active); in experiment [1] (at 50.0 µM) it was 54.6%; in experiment [2] (setting [7]), 1%; in experiment [2] (setting [8]) it was 94% (active); in experiment [2] (at 50.0 µM) it was 39.4%. The growth inhibition in experiment [3] (setting [7]) is 5%; in experiment [3] (setting [8]), 87% (active); in experiment [3] (at 50.0 µM), 53.2%; in experiment [4] (setting [7]), -4%; in experiment [4] (setting [8]), 85% (active); in experiment [4] (at 50.0 µM) it was -38.2%. Moreover, the growth inhibition is 5% in experiment [5] (setting [7]); 89% (active) in experiment [5] (setting [8]); 45.4% in experiment [5] (at 50.0 µM); -2% in experiment [6] (setting [7]); 89% (active) in experiment [6] (setting [8]); 73.9% (active) in experiment [6] (at 50.0 µM).
As for `Fc1ccc2[nH]ccc2c1`, the growth inhibition in experiment [1] (setting [7]) is 9%; in experiment [1] (setting [8]), 41%; in experiment [1] (at 50.0 µM), 55.5%; in experiment [2] (setting [7]), -22%; in experiment [2] (setting [8]) it was 13%; in experiment [2] (at 50.0 µM), 28.8%. For the same compound, the growth inhibition in experiment [3] (setting [7]) is 5%; in experiment [3] (setting [8]) it was 19%; in experiment [3] (at 50.0 µM) it was 60.6%; in experiment [4] (setting [7]), 9%; in experiment [4] (setting [8]), 47%; in experiment [4] (at 50.0 µM), 34.4%. The growth inhibition in experiment [5] (setting [7]) is 2%; in experiment [5] (setting [8]) it was 62%; in experiment [5] (at 50.0 µM), 62.3%; in experiment [6] (setting [7]), -19%; in experiment [6] (setting [8]) it was 44%; in experiment [6] (at 50.0 µM), 49.3%.
For the compound `Nc1cc2c(nc3c4ccccc4c(N)cc3[n+]2-c2cccc3ccccc23)c2ccccc12` (tested in a mixture with another compound), the growth inhibition in experiment [1] (setting [7]) is 95% (active); in experiment [1] (setting [8]), 92% (active); in experiment [1] (at 50.0 µM), 89.4% (active); in experiment [2] (setting [7]), 62%; in experiment [2] (setting [8]), 92% (active); in experiment [2] (at 50.0 µM) it was 90.2% (active). The growth inhibition in experiment [3] (setting [7]) is 59%; in experiment [3] (setting [8]), 94% (active); in experiment [3] (at 50.0 µM) it was 89.2% (active); in experiment [4] (setting [7]), 31%; in experiment [4] (setting [8]), 89% (active); in experiment [4] (at 50.0 µM) it was 84.5% (active). For the same compound, the growth inhibition in experiment [5] (setting [7]) is 61%; in experiment [5] (setting [8]) it was 91% (active); in experiment [5] (at 50.0 µM), 84.8% (active); in experiment [6] (setting [7]) it was 79% (active); in experiment [6] (setting [8]) it was 91% (active); in experiment [6] (at 50.0 µM), 89.8% (active).
On to `CCN(CC)CCCC(C)Nc1cc(O)c2c(c1O)C(=O)c1ccccc1C2=O` (configuration not stated), for which the growth inhibition in experiment [1] (setting [7]) is 96% (active); in experiment [1] (setting [8]) it was 98% (active); in experiment [1] (at 50.0 µM), 98.8% (active); in experiment [2] (setting [7]), 95% (active); in experiment [2] (setting [8]), 99% (active); in experiment [2] (at 50.0 µM), 98.5% (active). The growth inhibition is 98% (active) in experiment [3] (setting [7]); 99% (active) in experiment [3] (setting [8]); 98.8% (active) in experiment [3] (at 50.0 µM); 53% in experiment [4] (setting [7]); 98% (active) in experiment [4] (setting [8]); 97.2% (active) in experiment [4] (at 50.0 µM). The growth inhibition in experiment [5] (setting [7]) is 95% (active); in experiment [5] (setting [8]) it was 98% (active); in experiment [5] (at 50.0 µM), 97.8% (active); in experiment [6] (setting [7]), 94% (active); in experiment [6] (setting [8]), 98% (active); in experiment [6] (at 50.0 µM) it was 98.8% (active).
For the compound `CCCCCCCCC(N)CCCCCCCC`, the growth inhibition in experiment [1] (setting [7]) was 99% (active); in experiment [1] (setting [8]) it was 98% (active); in experiment [1] (at 50.0 µM), 99% (active); in experiment [2] (setting [7]), 100% (active); in experiment [2] (setting [8]) it was 99% (active); in experiment [2] (at 50.0 µM), 99% (active). Besides, the growth inhibition in experiment [3] (setting [7]) was 99% (active); in experiment [3] (setting [8]), 99% (active); in experiment [3] (at 50.0 µM), 46%; in experiment [4] (setting [7]), 96% (active); in experiment [4] (setting [8]), 99% (active); in experiment [4] (at 50.0 µM), 98.8% (active). Further, the growth inhibition in experiment [5] (setting [7]) is 99% (active); in experiment [5] (setting [8]), 98% (active); in experiment [5] (at 50.0 µM), 99.2% (active); in experiment [6] (setting [7]) it was 99% (active); in experiment [6] (setting [8]), 98% (active); in experiment [6] (at 50.0 µM), 99.5% (active).
In the case of `CSc1ncc2c(n1)-c1ccccc1OC2NC1CC1` (configuration not stated), the growth inhibition in experiment [1] (setting [7]) is 24%; in experiment [1] (setting [8]) it was 22%; in experiment [1] (at 50.0 µM), 71.5% (active); in experiment [2] (setting [7]) it was 18%; in experiment [2] (setting [8]) it was 16%; in experiment [2] (at 50.0 µM), 62.5%. Also, the growth inhibition in experiment [3] (setting [7]) was 17%; in experiment [3] (setting [8]), 20%; in experiment [3] (at 50.0 µM), 11.3%; in experiment [4] (setting [7]), 26%; in experiment [4] (setting [8]), 27%; in experiment [4] (at 50.0 µM), -2.85%. For the same compound, the growth inhibition was 24% in experiment [5] (setting [7]); 28% in experiment [5] (setting [8]); 14.6% in experiment [5] (at 50.0 µM); 18% in experiment [6] (setting [7]); 12% in experiment [6] (setting [8]); -7.35% in experiment [6] (at 50.0 µM).
On to `C#C[C@]1(OC(C)=O)CC[C@H]2[C@@H]3CCC4=CC(=O)CC[C@@H]4[C@H]3CC[C@@]21C`, for which the growth inhibition was 4% in experiment [1] (setting [7]); 16% in experiment [1] (setting [8]); 97.6% (active) in experiment [1] (at 50.0 µM); 7% in experiment [2] (setting [7]); 15% in experiment [2] (setting [8]); 88.3% (active) in experiment [2] (at 50.0 µM). Moreover, the growth inhibition in experiment [3] (setting [7]) was 2%; in experiment [3] (setting [8]), 29%; in experiment [3] (at 50.0 µM), 97.2% (active); in experiment [4] (setting [7]), 9%; in experiment [4] (setting [8]) it was 22%; in experiment [4] (at 50.0 µM), 89.7% (active). For the same compound, the growth inhibition was 5% in experiment [5] (setting [7]); 13% in experiment [5] (setting [8]); 93.8% (active) in experiment [5] (at 50.0 µM); 3% in experiment [6] (setting [7]); 19% in experiment [6] (setting [8]); 96.8% (active) in experiment [6] (at 50.0 µM).
Take `CC(=O)Nc1nnc(-c2coc3ccccc3c2=O)s1`: the growth inhibition in experiment [1] (setting [7]) is 7%; in experiment [1] (setting [8]) it was 0%; in experiment [1] (at 50.0 µM) it was 50.9%; in experiment [2] (setting [7]), 4%; in experiment [2] (setting [8]), 3%; in experiment [2] (at 50.0 µM), 6.25%. Besides, the growth inhibition was 1% in experiment [3] (setting [7]); -3% in experiment [3] (setting [8]); 20.4% in experiment [3] (at 50.0 µM); 9% in experiment [4] (setting [7]); 1% in experiment [4] (setting [8]); 10.7% in experiment [4] (at 50.0 µM). Further, the growth inhibition was 4% in experiment [5] (setting [7]); 1% in experiment [5] (setting [8]); 15.4% in experiment [5] (at 50.0 µM); 2% in experiment [6] (setting [7]); -4% in experiment [6] (setting [8]); 12.1% in experiment [6] (at 50.0 µM).
